Assay outcomes: PubChem, National Center for Advancing Translational Sciences (NCATS)
HP1b chromo inh: blocks HP1-beta chromodomain binding to methylated histone tails. Potency, µM (series often up to 114 µM), most hits filed as inhibitors. P83916. hit rate 0.56% among 390,000. AlphaScreen HP1-beta / biotin-H3K9me3 peptide binding; also: nearly all actives have a fitted effect of over 70% in size
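AlphaScreen: HP1-beta (50 nM) preformed 30 min with biotin-H3(1-18)K9me3 peptide (50 nM) in PBS pH 7.4, 0.01% Tween-20. Compound added for 30 min at RT, then streptavidin donor/nickel chelate acceptor beads (10 ug/mL) for 30 min.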
L3MBTL1 inh: inhibitors of human L3MBTL1; hit rate 0.66% among 230,000; Potency, µM (doses to about 57.1 µM), most hits filed as inhibitors; AlphaScreen L3MBTL1–H3K9me1 peptide binding; also: nearly all actives have a fitted effect of over 60% in size
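AlphaScreen assay: L3MBTL1 (50 nM final) was preincubated 30 min at room temperature with biotinylated H3(1-15)K9me1 peptide (75 nM final), then 30 min with library compounds; streptavidin donor and nickel chelate acceptor beads (10 ug/mL final) added, 30 min dark.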
VDR inh: vitamin D3 receptor (human) inhibition. hit rate 0.93% among 400,000. VDR-SRC2-3 peptide fluorescence polarization, 2 h. Potency, µM, most hits filed as inhibitors. AID 504847
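VDR–SRC2-3 interaction, FP format. Cmpds 23 nl via pintool, brief spin, 2 h ambient incubation.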
PLK1 PBD block: blocks phosphopeptide binding to human PLK1 polo-box domain. hit rate 2.8% among 360,000. AID 720504. Potency, µM, usual class: inhibitors. Plk1 PBD binding of FITC phosphopeptide, fluorescence polarization. P53350; also: series mostly up to about 57 µM; nearly all actives have a fitted effect of over 65% in size
Target sequence (P53350 whole entry, looked up, the tested form may be a part): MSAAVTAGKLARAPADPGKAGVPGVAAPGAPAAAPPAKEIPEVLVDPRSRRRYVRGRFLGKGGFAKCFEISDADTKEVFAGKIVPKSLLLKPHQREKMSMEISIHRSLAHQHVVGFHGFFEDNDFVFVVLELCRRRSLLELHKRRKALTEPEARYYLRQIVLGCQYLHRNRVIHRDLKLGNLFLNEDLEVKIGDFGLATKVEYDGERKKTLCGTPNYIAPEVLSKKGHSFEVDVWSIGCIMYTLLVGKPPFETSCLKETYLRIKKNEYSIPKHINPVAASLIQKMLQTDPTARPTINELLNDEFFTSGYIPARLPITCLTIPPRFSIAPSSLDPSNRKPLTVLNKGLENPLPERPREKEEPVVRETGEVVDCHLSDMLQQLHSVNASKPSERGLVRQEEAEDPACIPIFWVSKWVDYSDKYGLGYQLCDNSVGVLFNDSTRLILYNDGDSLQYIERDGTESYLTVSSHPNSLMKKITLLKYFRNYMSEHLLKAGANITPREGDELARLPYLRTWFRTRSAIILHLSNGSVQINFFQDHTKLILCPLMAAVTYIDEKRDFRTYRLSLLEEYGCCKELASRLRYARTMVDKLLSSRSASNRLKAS
JMJD2A Tudor: JMJD2A Tudor domain (human) inhibition; O75164; AlphaScreen JMJD2A-Tudor / H3K4me3 peptide binding; Potency, µM (titrated, usually from 114 µM), actives largely listed as inhibitors; hit rate 4.4% among 390,000; also: nearly all actives have a fitted effect of over 50% in size
BAZ2B block: inhibitors of human BAZ2B bromodomain; hit rate 4.4% among 360,000; Q9UIF8; Potency, µM (series often up to 114 µM), hits mostly inhibitors; AlphaScreen BAZ2B-H3K14Ac peptide displacement; AID 504333; also: nearly all actives have a fitted effect of over 60% in size
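BAZ2B (50 nM) with biotin-H3(5-23)K14Ac peptide (50 nM) in PBS pH 7.4, 0.01% Tween-20, preformed 30 min, then compound 30 min at room temperature; top concentration 110uM. AlphaScreen streptavidin donor/nickel chelate acceptor beads (10 ug/mL final), 20 min dark, signal read.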
Each line names hits and unclear results; the compound was inactive in the other large screens; ! = a repeat was not active. Sampled rows, rich in hits. Any-hit rate of the full collection: about 6.9%. Calls follow the shape of the dose curve; as a rule, active = well fitted curve in the direction sought with a large enough effect; inconclusive = small, poorly fitted or top-dose-only effect, or another doubt; inactive = no such curve, though single readings can be large; an effect the other way counts as inactive or inconclusive.

Cc1cc(C(=O)COC(=O)c2ccc[nH]c2=O)c(C)n1-c1ccc(Br)cc1	BAZ2B block inconclusive
COc1ccc(NC2=C(C)C(=O)CC2)cc1	BAZ2B block 56.2µM (no result: L3MBTL1 inh)
CNc1ccccc(C(=O)/C=C/c2ccccc2OC)c1=O	VDR inh inconclusive, JMJD2A Tudor inconclusive, BAZ2B block 50µM
CO/N=C(/C(=O)N[C@@H]1C(=O)N2C(C(=O)O)=C(CSc3nc(C)c(CC(=O)O)s3)CS[C@H]12)c1csc(N)n1	VDR inh 35µM (no result: HP1b chromo inh, L3MBTL1 inh, PLK1 PBD block, JMJD2A Tudor, BAZ2B block)
COc1cc(/C=N/N2CCN(Cc3ccc(Cl)cc3)CC2)ccc1OC(C)=O	HP1b chromo inh inconclusive, JMJD2A Tudor 45µM, BAZ2B block 56µM
COc1ccc(/C=N/NC(=O)c2cccc(OC(F)(F)C(F)F)c2)cc1O	none
Cc1ccccc1NC(=O)Cn1c(=O)oc2cc(Br)ccc21	none (no result: L3MBTL1 inh, PLK1 PBD block)
c1ccc(Cc2nnc3sc(-c4ccc5c(c4)OCO5)nn23)cc1	HP1b chromo inh inconclusive, PLK1 PBD block 20µM (no result: L3MBTL1 inh, BAZ2B block)
Cc1ccc(O)c(N=CC2=C(O)c3ccccc3C2=O)c1	L3MBTL1 inh inconclusive, PLK1 PBD block inconclusive, JMJD2A Tudor inconclusive, BAZ2B block 40µM
CCOc1ccc(CN(C)c2ccc(S(=O)(=O)N3CCN(C)CC3)cc2[N+](=O)[O-])cc1OC	JMJD2A Tudor inconclusive, BAZ2B block inconclusive
Cc1ccc(C(=O)Oc2ccccc2N2C(=O)C3CCC(C)CC3C2=O)cc1 (stereo unspecified)	none (no result: L3MBTL1 inh)
CNS(=O)(=O)c1ccc2nc(NC(=O)c3ccc(N4C(=O)CCC4=O)cc3)sc2c1	VDR inh inconclusive, PLK1 PBD block 7.5µM, JMJD2A Tudor inconclusive (no result: L3MBTL1 inh)
N#Cc1cnc(NN)nc1	HP1b chromo inh inconclusive, L3MBTL1 inh inconclusive, JMJD2A Tudor 0.79µM, BAZ2B block 22µM
CCn1c(=O)c2c(n3c(=S)[nH]nc13)-c1ccccc1CC21CCCCC1	PLK1 PBD block inconclusive, JMJD2A Tudor 18µM (no result: L3MBTL1 inh)
COC(=O)N1CCC2(CCN(C(=O)Nc3ccc(OC)cc3)CC2)CC1	none (no result: HP1b chromo inh, L3MBTL1 inh, PLK1 PBD block, JMJD2A Tudor, BAZ2B block)
COc1ccccc1/C(C)=N/NC(=O)c1nnn(-c2nonc2N)c1C(C)C	VDR inh inconclusive, PLK1 PBD block 12µM, JMJD2A Tudor 20µM (no result: L3MBTL1 inh)
COc1ccc(C2/C=C\CN(Cc3ccc(N(C)C)cc3)CC(=O)N2Cc2ccc(F)cc2)cc1 (stereo unspecified)	HP1b chromo inh inconclusive, JMJD2A Tudor 25.1µM, BAZ2B block 31.6µM (no result: L3MBTL1 inh)
C[Se]CCC(N)C(=O)O (stereo unspecified)	none (no result: HP1b chromo inh, L3MBTL1 inh, PLK1 PBD block, JMJD2A Tudor, BAZ2B block)
CN(CCOCCOc1ccc(Cl)cc1Br)Cc1ccccc1	none
CC(=O)n1nc(-c2ccccc2)nc1NCc1ccc(N(C)C)cc1	HP1b chromo inh inconclusive, JMJD2A Tudor 35µM, BAZ2B block 25µM
O=C(COc1ccc(Br)cc1)NCCCn1ccnc1	BAZ2B block 56µM (no result: L3MBTL1 inh)
O=C(CSc1nnc(CNC(=O)c2ccco2)o1)Nc1ccccc1F	PLK1 PBD block 21µM (no result: L3MBTL1 inh)
CC(=O)Nc1ccc(C=NNc2ccc(S(=O)(=O)Nc3ccccc3C(=O)O)cc2[N+](=O)[O-])cc1	HP1b chromo inh inconclusive, L3MBTL1 inh inconclusive, VDR inh inconclusive, PLK1 PBD block 21µM, JMJD2A Tudor 50µM (no result: BAZ2B block)
CC(C)Cc1nc2ccc(N)cc2[nH]1	JMJD2A Tudor 22µM
C=C1CC23C[C@H]4[C@@H]5[C@@]6(C)C[C@H](OC(=O)c7ccccc7)[C@@H](OC(C)=O)[C@]57[C@@H]2[C@@H](OC(C)=O)[C@H]1[C@@H](O)[C@H]3[C@H]7N4C6	none (no result: HP1b chromo inh, L3MBTL1 inh, PLK1 PBD block, JMJD2A Tudor, BAZ2B block)
CN(C)c1ccc(CNc2nc(-c3ccccc3)nn2S(C)(=O)=O)cc1	HP1b chromo inh inconclusive, JMJD2A Tudor 56µM, BAZ2B block 35µM
COc1ccc(NC(=O)CSc2nnc(-c3ccc(OC)cc3)s2)cc1	none (no result: L3MBTL1 inh, PLK1 PBD block)
COc1ccc(-c2c/c(=N\c3nc(-c4ccccc4)c(C)s3)c3ccccc3o2)cc1O	HP1b chromo inh inconclusive, JMJD2A Tudor inconclusive, BAZ2B block 50µM (no result: L3MBTL1 inh)
Cc1cc(O)c(C=O)c2c1C(=O)Oc1c(CO)c(O)c3c(c1O2)C(O)OC3=O (stereo unspecified)	HP1b chromo inh inconclusive, L3MBTL1 inh 2.8µM, VDR inh 18µM, PLK1 PBD block 7.5µM, JMJD2A Tudor 3.2µM, BAZ2B block 20µM
O=C(Nc1ccc(F)c(Cl)c1)c1ccccc1	none
CC(C)Oc1ccccc1/C=N/Nc1ccccc1[N+](=O)[O-]	HP1b chromo inh inconclusive, L3MBTL1 inh 11µM, JMJD2A Tudor 14µM, BAZ2B block 5.6µM
O=C(CSc1nnc(-c2ccccn2)n1Cc1ccccc1)NC1CCCC1	BAZ2B block 89µM
Cc1c(C)n(CC(O)CN2CCCCC2)c2ccccc12 (stereo unspecified)	HP1b chromo inh inconclusive, JMJD2A Tudor 1.6µM, BAZ2B block 45µM
O=S(=O)(O)c1c(NS(=O)(=O)c2ccccc2)ccc2ccccc12	JMJD2A Tudor 89µM (no result: L3MBTL1 inh, PLK1 PBD block, BAZ2B block)
OC(CNCc1cccs1)c1ccccc1 (stereo unspecified)	BAZ2B block inconclusive (no result: L3MBTL1 inh)
Cc1ccc(S(=O)(=O)CCCS(=O)(=O)c2ccc(C)cc2)cc1	none
CCOC(=O)C(=Cc1ccccc1)C(=O)OCC	VDR inh 10µM (no result: HP1b chromo inh, L3MBTL1 inh, PLK1 PBD block, JMJD2A Tudor, BAZ2B block)
COc1cccc(C(C)NC(=O)Nc2ccccc2Cl)c1 (stereo unspecified)	none
Cc1c(Cl)cccc1NC(=O)CSc1nc(=O)n(CCCN2CCOCC2)c2c1CCCC2	none (no result: HP1b chromo inh, L3MBTL1 inh, VDR inh, JMJD2A Tudor, BAZ2B block)
CC(C)(C)NC(=O)NC(=O)CN1CCCc2ccccc21	none (no result: L3MBTL1 inh)
